High-throughput results as filed in PubChem.
TDP43 rescue: inhibitors of TDP-43 toxicity in yeast. TDP-43 expressing yeast growth rescue, BacTiter-Glo, 24 h. Potency, µM (doses to about 46.1 µM), actives largely listed as activators. 1.8% of 410,000 active; also: nearly all actives have a fitted effect of over 50% in size
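Growth rescue of TDP-43-toxic yeast measured as ATP luminescence (BacTiter-Glo). Cells grown to mid-log in raffinose, induced in galactose at OD600=0.02, exposed to compound 24 hr at 30 deg C.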
aSyn yeast inh: alpha-synuclein toxicity inhibition in yeast. Yeast expressing alpha-synuclein, growth rescue, BacTiter-Glo, 24 h. Potency, µM (highest dose often 46.1 µM), actives largely listed as activators. 0.14% of 370,000 active. AID 652106; also: nearly all actives have a fitted effect of over 65% in size
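Rescue of yeast growth: cells expressing toxic alpha-synuclein, induced in galactose at OD600 0.02, incubated with compound 24 h at 30 C. ATP luminescence quantified growth; inhibitors of toxicity appear as activators.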
FUS suppressor: rescues growth of FUS-expressing yeast | S. cerevisiae FUS-expressing, growth rescue, OD600, 24 h | Potency, µM (doses to about 76.6 µM), actives largely listed as activators | 0.24% of 390,000 active | AID 1347120; also: nearly all actives have a fitted effect of over 55% in size
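Yeast FUS proteinopathy model; galactose-induced FUS (2%), starting OD 0.005. Cpds in dilution series, 24hr, 30C, 99% humidity. Abs 600 nm growth. Pos ctrl CP55940 (top 92uM final); neg ctrl DMSO.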
Abeta yeast res: A-beta toxicity reversal in yeast; yeast expressing A-beta42, growth rescue, OD600, 48 h; response scale: 0% DMSO, 100% iron-clioquinol control; Potency, µM (titrated, usually from 46.1 µM), actives largely listed as activators; 0.063% of 410,000 active; AID 1347071; also: nearly all actives have a fitted effect of over 55% in size
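Growth rescue measured by 600 nm absorbance after 48 h yeast culture at 30 C with compound. Values normalized between DMSO and an equimolar ferric chloride plus clioquinol control.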
Large screens that a line does not name were inactive. Most compounds without a hit are left out; they make up all but 2.1% or so of the library. Calls follow the shape of the dose curve; as a rule, active = well fitted curve in the direction sought with a large enough effect; inconclusive = small, poorly fitted or top-dose-only effect, or another doubt; inactive = no such curve, though single readings can be large; an effect the other way counts as inactive or inconclusive.

CCCCCN1CCCCC(NC(=O)c2ccc(F)c(F)c2)C1=O (centres undefined)	none (no result: TDP43 rescue, aSyn yeast inh, Abeta yeast res)
CCOC(=O)C1(Cc2cccc(F)c2)CCN(Cc2cnn(CC)c2C)CC1	none
CC[C@]12c3[nH]c4ccccc4c3CCN1C(=O)C(CC(=O)NCCCn1ccnc1)C[C@@H]2C(=O)N1CCN(C(=O)c2ccco2)CC1 (some centres undefined)	none
CCOc1ccccc1N(C)C(=O)Cn1ncc2c([nH]c3ccc(C)cc32)c1=O	none
COc1cc2ccccc2cc1C(=O)NC1CCCCC1	none
COc1ccccc1N1CCN(C(=O)Nc2cccc(Cl)c2)CC1	none
Cc1cccc(Nc2ncccc2C(=O)NCc2cccs2)c1C	TDP43 rescue 7.9µM
COc1cccc(-n2c(C)nc3c(cnn3-c3ccc(C)c(C)c3)c2=O)c1	TDP43 rescue 22µM (no result: aSyn yeast inh)
COC(=O)N1C(=O)[C@](c2ccc(OC)cc2)(C(C)C)N1C(=O)OC	TDP43 rescue 18µM
Nc1ccc(C#Cc2ccc3sc4ccccc4c(=O)c3c2)cc1	none
COC(=O)c1ccc(OCC2c3cc(OC)c(OC)cc3CCN2C(=O)Cc2ccccc2)cc1 (centres undefined)	TDP43 rescue 20µM, FUS suppressor inconclusive
COc1c(C)cc(Br)cc1C(=O)NC(=S)NCc1ccco1	none (no result: FUS suppressor)
O=C(c1ccc(CS(=O)(=O)c2c(Cl)cccc2Cl)o1)N1CCN(c2ccccc2)CC1	FUS suppressor 28µM (no result: aSyn yeast inh)
N#Cc1c(N)[nH]c2ccc(Sc3ccccc3)cc12	TDP43 rescue 22µM (no result: FUS suppressor)
CC1CCN(c2nnc(-n3cccc3CNc3cccc(F)c3)s2)CC1	TDP43 rescue inconclusive
O=C(N/N=C/c1ccccn1)c1sc2ccccc2c1Cl	TDP43 rescue inconclusive, aSyn yeast inh 3.16µM, Abeta yeast res inconclusive
Cc1ccc(Nc2ncnc3c2nc2n3CCCC2)c(Br)c1	TDP43 rescue 18µM (no result: aSyn yeast inh)
CCOC(=O)C1CC(c2ccccc2)=NN1c1ccccc1 (centres undefined)	TDP43 rescue inconclusive
Cc1nnc2c3ccccc3nc(Nc3cccc(O)c3)n12	TDP43 rescue 35µM (no result: aSyn yeast inh)
CCOc1ccc(C(=O)Nc2cc(-c3nc4ccccc4[nH]3)ccc2C)cc1[N+](=O)[O-]	FUS suppressor inconclusive
COc1ccc2[nH]c3c(c2c1)CCN1C(=O)C(CC(=O)NCCC2=CCCCC2)C[C@H](C(=O)N(C(C)C)C(C)C)[C@@]31C (some centres undefined)	TDP43 rescue inconclusive, FUS suppressor inconclusive
CCCCOC(=O)/C=C/c1ccc(OC(=O)OC)c(OC(=O)OC)c1	TDP43 rescue 14µM
COc1ccc2c(c1)-c1c(ssc1=S)C(C)(C)N2C(=O)CSC1=NCCS1	TDP43 rescue inconclusive
COc1cc(Nc2ncnc3onc(-c4ccc(Cl)cc4)c23)cc(OC)c1	none
Cc1[nH]n(-c2ccccc2)c(=O)c1/C=N/N1C(=O)c2ccc3c4c(ccc(c24)C1=O)CC3	TDP43 rescue 5µM, aSyn yeast inh 25µM, Abeta yeast res 8.9µM
COc1ccc([C@H]2CC(=O)C=C(c3ccc4[nH]ccc4c3)C2)cc1OC	TDP43 rescue 22µM, FUS suppressor inconclusive
COc1ccccc1NCC(O)COc1ccc(C(C)(C)C)cc1 (centres undefined)	aSyn yeast inh inconclusive, FUS suppressor inconclusive
CCCCC(=O)Nc1nnc(SCc2cc(=O)n3cc(C)ccc3n2)s1	none (no result: aSyn yeast inh)
Cc1ccc2nc(N3CCN(C(=O)C4COc5ccccc5O4)CC3)sc2c1 (centres undefined)	TDP43 rescue 20µM (no result: aSyn yeast inh)
CCCC12CN3CC(CCC)(CN(C1)C3c1ccccc1)C2=O (centres undefined)	none (no result: aSyn yeast inh)
CCOc1ccc(NC(=S)N(CCc2c(C)[nH]c3ccc(C)cc23)Cc2ccco2)cc1	FUS suppressor 25µM
O=c1c2ccccc2nc2n1C(CBr)CN2 (centres undefined)	none
CC1Cc2ccccc2N1c1ncnc(N)c1[N+](=O)[O-] (centres undefined)	TDP43 rescue 11µM
O=C(Nc1ccccc1)OCCc1ccccc1	TDP43 rescue 35µM
CCCCCSc1nc2c(c(=O)[nH]c(=O)n2C)n1C	none
CCc1nn(CCCC(=O)N2CCN(c3cc(Cl)ccc3C)CC2)c(=O)c2cc3occc3n12	TDP43 rescue 35.5µM, FUS suppressor inconclusive (no result: aSyn yeast inh)
CC1(C(=O)NS(=O)(=O)c2ccccc2Cl)CCN1C(=O)C1(c2ccccc2)CCCC1 (centres undefined)	TDP43 rescue inconclusive
CC1=C(C(=O)OC2CCCCCC2)C(c2c(F)cccc2Cl)CC(=O)N1 (centres undefined)	TDP43 rescue 11µM (no result: aSyn yeast inh)
CN(C)C(=O)CCc1ccc2c3c([nH]c2c1)[C@]1(CCC2CCCC2)[C@@H](C(=O)N2CCOCC2)C[C@H](CC(=O)NCCN2CCOCC2)C(=O)N1CC3	none
O=C(CSc1nnnn1-c1cccc2c1CCCC2)N1CCCC1	TDP43 rescue 20µM
CCOc1ccccc1C(=O)N(Cc1cccs1)c1ccc(Cl)cc1	TDP43 rescue 22.4µM (no result: aSyn yeast inh)
O=C(COc1ccccc1Cl)Nc1ccc(N2CCN(C(=O)c3ccccc3)CC2)cc1	TDP43 rescue 22.4µM
COc1cccc(C2CC(c3cccc(Br)c3)n3ncnc3N2)c1 (centres undefined)	TDP43 rescue 20µM
CC1CCCCN1c1ncnc(N)c1[N+](=O)[O-] (centres undefined)	none
COc1ccc(-c2csc(C(C)(O)c3cccc(OC)c3)n2)cc1 (centres undefined)	TDP43 rescue inconclusive
C=CCNC(=O)C(=O)Nc1ccc2c(c1)N(S(=O)(=O)c1cccs1)CCC2	TDP43 rescue inconclusive
CC(=O)Nc1ccc2c(c1)nc(C)n2-c1ccccc1	none
COc1ccc([C@H]2CC(=O)C=C(c3ccccc3)C2)cc1	TDP43 rescue 18µM, Abeta yeast res inconclusive
CC1(C(=O)NS(=O)(=O)c2ccccc2)CCN1C(=O)C1(c2ccc(Cl)cc2)CCC1 (centres undefined)	none
COc1ccc(CCNC(=O)c2cccc(C(=O)NCCc3ccc(OC)cc3)n2)cc1	TDP43 rescue inconclusive
Cc1ccc2c(Sc3ccc(Cl)cc3)c(C(=O)N3CCCCC3)[nH]c2c1	FUS suppressor inconclusive (no result: aSyn yeast inh)
O=C(Nc1ccc(OCc2ccccc2Cl)cc1)c1cccnc1	TDP43 rescue 16µM
O=C(CSc1cccc[n+]1[O-])CSc1cccc[n+]1[O-]	TDP43 rescue 3.5µM, aSyn yeast inh inconclusive, Abeta yeast res inconclusive
Cc1cccc(C)c1OCC(=O)N[C@@H](Cc1ccccc1)[C@@H](O)C[C@H](Cc1ccccc1)NC(=O)[C@H](C(C)C)N1CCCNC1=O	FUS suppressor 32µM (no result: TDP43 rescue, Abeta yeast res)
S=C(NCc1ccccc1)NCc1cccc(Cl)c1	Abeta yeast res 14.1µM
COc1nc(-c2ccccc2)c2cc(C)ccc2n1	TDP43 rescue 12.6µM
COc1cccc(C(=O)Nc2cc(NC(=O)c3cccs3)ccc2C)c1OC	TDP43 rescue 11µM
CC1(C(=O)Nc2cccc(C(F)(F)F)c2)Cc2ccccc2C(=O)O1 (centres undefined)	TDP43 rescue 35µM (no result: aSyn yeast inh)
